Screening data: PubChem, several laboratories
The list is not random: actives were taken first. Their share in the collection is about 0.5%.
AddAB inh: growth inhibition of E. coli expressing H. pylori AddAB, primary screen, AddAB inhibitor project, absorbance. inhibition, % at 11.9 µM. 0.29% of 330,000 active; in the data active = inhibition above about 12%;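 also: 0% = vehicle wells of infected cells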
E coli growth-1: E. coli growth inhibition, primary screen, OD600 | Escherichia coli growth, 23 h; active compounds read low | 0.21% of 330,000 active | OD600 absorbance (no concentration beside the values) | AID 1053175, 2014;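 active = OD600 absorbance below the run mean of sample wells minus 3.6 SD, in any replicate, cut at about 0.56 in these data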
Tat export inh: E. coli Tat export inhibitors, primary screen, MC4100, TorA-mCherry reporter, fluorescence, single point; inhibition, % at 10 µM; 0.036% of 340,000 active;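 active = mean replicate inhibition at least 50% and at least half of replicates individually reaching 50%; inconclusive = only one of the two criteria met; inactive = neither criterion met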;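 also: exported cargo escapes ClpAP degradation while cytoplasmic cargo is degraded and loses fluorescence; 0% = median of neutral control wells and 100% = median of NaSCN control wells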
phage Ecoli inh: growth loss of phage-infected E. coli, primary screen, RecBCD inhibitor project, absorbance, with phage, HTS; 0.26% of 360,000 active; AID 651602, 2012; inhibition, % at 11.9 µM; in the data active = inhibition above about 11%
E coli growth-2: E. coli V3065 growth inhibition, primary screen, counter-screen for AddAB inhibitor project, absorbance, OD600. 18 h. 0.27% of 330,000 active. inhibition, % at 11.9 µM;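 active = inhibition above the campaign's mean inhibition across all tested compounds plus 3 SD, cut at about 9.9% in these data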;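 also: uninfected addAB+ strain grown without phage in ampicillin broth; 0% = DMSO wells and 100% = ciprofloxacin 0.95 µg/ml wells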
RecBCD conf: growth loss of phage-infected RecBCD+ E. coli, confirmation, RecBCD inhibitor project, absorbance, E. coli V66, T4 gene 2 phage; shares compounds with phage Ecoli inh; E. coli V66 + T4 2- phage, growth OD; inhibition, % at 11.9 µM; 45% of 890 active;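 active = mean inhibition over triplicates exceeding the hit threshold derived in the original primary screen, cut at about 11% in these data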
Ecoli viability: E. coli viability inhibition, counter-screen for RecBCD inhibitor project, absorbance, high throughput; shares compounds with phage Ecoli inh; absorbance (OD) growth; inhibition, % at 11.9 µM; 29% of 890 active; AID 651983, 2013; in the data active = inhibition above about 20%;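 also: E. coli strain V66 grown with compound alone and no phage infection; 0% = bacteria with DMSO vehicle only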
AddAB phage OD: growth loss of phage-infected AddAB-carrying E. coli, confirmation, counter-screen for RecBCD inhibitor project, absorbance, E. coli V3065, T4 phage. E. coli expressing H. pylori AddAB + T4 phage, OD growth; gene 2 mutant T4, recBCD-deleted host. shares compounds with phage Ecoli inh. inhibition, % at 11.9 µM. 45% of 890 active;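 active = mean inhibition above the solvent-only control wells' mean plus 3 SD, cut at about 22% in these data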;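 also: higher means less bacterial growth from phage killing when AddAB is blocked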
An asterisk follows results filed as active; ? = inconclusive; / = no result shown.

SMILES	AddAB inh	E coli growth-1	Tat export inh	phage Ecoli inh	E coli growth-2	RecBCD conf	Ecoli viability	AddAB phage OD
COc1ccc(C(NC(C)=O)c2cc(Cl)c3cccnc3c2O)cc1OC (configuration not stated)	10.4	/	-1.9	8.2	9.0	/	/	/
CC(OC(=O)c1[nH]cnc1C(=O)N1CCN(C(=O)OC(C)(C)C)CC1)c1ccccc1 (configuration not stated)	/	0.67	/	/	/	/	/	/
C=CCOC(=O)C1=CC(c2ccc(Br)cc2)C(CCCO)C(OCC)O1 (configuration not stated)	/	0.621	/	/	/	/	/	/
Cn1cc(S(=O)(=O)N2CCc3ccccc32)cc1C(=O)NC1CCCCC1	1.2	0.674	1.1	98.4*	-1.3	-3.9	-3.2	-4.5
O=C(/C=C/c1ccccc1)c1cc(Br)ccc(=O)c1O	8.9	0.709	-10.2	26.6*	10.1*	16.2*	21.9*	6.2
FC(F)(F)c1cccc(NC(=S)NCC2COc3ccccc3O2)c1 (configuration not stated)	5.4	0.618	-7.4	11.6*	4.8	7.0	7.7	7.3
CSC1SCC2C(=O)N(C)C(C(C)C)C(=O)OCC(NC(=O)c3cnc4ccccc4n3)C(=O)NC(C)C(=O)N(C)C1C(=O)N(C)C(C(C)C)C(=O)OCC(NC(=O)c1cnc3ccccc3n1)C(=O)NC(C)C(=O)N2C (configuration not stated)	/	/	37.4	99.1*	/	88.8*	91.8*	80.8*
COc1cc2c(cc1O)C1Cc3cc(OC)c(OC)cc3C(C2)N1C (configuration not stated)	/	0.674	/	/	/	/	/	/
COc1cccc(N=Nc2ccc3cccnc3c2O)c1	7.2	0.712	-4.6	13.7*	14.7*	5.8	9.8	5.9
Cc1nc(N)nc(N)c1/C=C/C(C)(C)c1ccc(Cl)cc1	/	0.069*	22.7	99.9*	/	81.7*	89.3*	99.6*
Cc1ccc(NC(=O)C(c2ccccc2)c2ccccc2)nc1	2.5	0.679	5.6	2.1	1.7	/	/	/
O=C(CSc1ccc(-c2ccccn2)nn1)Nc1cccc(F)c1	10.4	0.622	11.5	12.2*	10.9*	3.6	2.9	6.1
COc1ccc(OC)c(C(=O)Cn2nnc(-c3ccc(N4CCOCC4)cc3)n2)c1	0.3	0.746	-5.0	12.1*	-0.3	-1.3	-1.8	2.5
COc1cccc(/C=N/Nc2ccc([N+](=O)[O-])cc2)c1O	0.2	/	-14.9	1.1	-0.7	/	/	/
COc1ccc(C(=O)N2CC3(CC(c4cccc(NC(=O)CC(c5ccccc5)c5ccccc5)c4)=NO3)CC2C(N)=O)cc1 (configuration not stated)	/	0.691	/	/	/	/	/	/
O=C1c2ccccc2NC(c2cccc(F)c2)N1Cc1ccccc1 (configuration not stated)	1.0	0.619	-4.2	0.9	-0.8	/	/	/
O=C(Nc1cc([N+](=O)[O-])c2[nH]c(=O)c3ccccc3c2c1)C(F)(F)F	/	/	5.8	13.7*	/	11.9*	15.4	95.7*
CO/N=C(\C(=O)N[C@@H]1C(=O)N2C(C(=O)O)=C(COC(N)=O)CS[C@H]12)c1ccco1	-3.0	/	1.5	63.2*	-0.4	92.7*	97.6*	80.6*
Oc1ccc(C=NNC(=S)Nc2ccccc2)nc1	/	/	/	21.9*	/	21.7*	27.2*	32.0*
CCNC(=S)NNC(=S)NCc1ccccc1	10.5	0.716	-5.0	11.1*	1.8	4.0	3.1	8.6
Cc1cccc(NC(=S)NC(=O)C=Cc2ccccc2)n1	/	0.729	/	/	/	/	/	/
CCC1=C(OC(=O)N(CC)CC)N2C(=O)OC(=NCCc3c[nH]c4ccccc34)[C@]2(Cc2ccccc2)C2C1=CCC1C(=O)N(c3ccccc3)C(=O)C12 (some centres not stated)	/	0.698	/	/	/	/	/	/
Nc1nc(N)c2cc(CNc3ccc(Cl)c(Cl)c3)ccc2n1	/	/	/	57.6*	/	41.2*	36.3*	72.9*
COC(=O)C1=C(C(=O)OC)[C@]2(C3CCCCNC(Cc4ccccc4)C(=O)N3Cc3ccccc3)C=CC1O2 (some centres not stated)	/	0.74	/	/	/	/	/	/
CCOc1ccc(NC(=O)Nc2ccc3nsnc3c2)cc1	5.0	0.652	-10.6	11.2*	2.5	5.4	5.5	-1.3
SMILES	AddAB inh	E coli growth-1	Tat export inh	phage Ecoli inh	E coli growth-2	RecBCD conf	Ecoli viability	AddAB phage OD
O=C1c2ccccc2NC(c2ccc(Cl)cc2Cl)N1O (configuration not stated)	6.3	0.736	?	12.1*	6.0	4.6	6.3	10.9
COc1ccc(CCc2cc(OC)c(OC)c(OC)c2)cc1	/	/	3.6	0.2	/	/	/	/
Nc1c(S(=O)(=O)c2ccccc2)c2nc3ccccc3nc2n1N=Cc1cccc(O)c1	/	0.762	/	/	/	/	/	/
CCOC(=O)C1C2COc3cc(OC)ccc3C2N2C(=O)CN(CC3CCCO3)C(=O)[C@@]12C (some centres not stated)	/	0.692	/	/	/	/	/	/
O=C(Nc1ccc(F)c(Cl)c1)Nc1ccc(Cl)cn1	-1.0	0.719	-0.2	3.7	-0.8	/	/	/
CCOC(=O)C1C2COc3ccc(Br)cc3C2N2C(=O)N(c3ccc(C(F)(F)F)cc3)C(=O)[C@]12C (some centres not stated)	/	0.73	/	/	/	/	/	/
COc1ccccc1NC(=O)NNC(=O)c1ccc2ccccc2c1O	/	0.677	0.0	11.1*	/	8.8	9.7	7.8
C#CCOCCOCCOCCNc1nc(N2CCN(C(=O)Cn3cc(CC(C)O)nn3)CC2)nc(N2CCN(C(=O)C(C(C)CC)n3cc(CCCN=C(N)N)nn3)CC2)n1 (configuration not stated)	/	0.68	/	/	/	/	/	/
O=C(C1=CC(C2CC2)CC(OCc2ccc(CO)cc2)O1)N1CCN(Cc2ccc3c(c2)OCO3)CC1 (configuration not stated)	/	0.664	/	/	/	/	/	/
COc1ccc(NC(=O)Nc2cccc3c2OC(CN(C)C(=O)Nc2c(C)noc2C)C(C)CN(C(C)CO)C3=O)cc1 (configuration not stated)	/	0.68	/	/	/	/	/	/
C[C@@]12CCC3[C@@](CCC4[C@@]3(C)CCC[C@@]4(C)C(=O)O)(CC1NCc1ccccc1)C2 (some centres not stated)	/	0.65	/	/	/	/	/	/
N#Cc1c2ccc([N+](=O)[O-])cc2[n+]([O-])n1-c1ccccc1	36.8*	/	-0.1	17.2*	37.7*	15.9*	17.9	51.4*
FC(F)(F)c1ccc(NC(=S)NC2CCCCC2)cc1	9.6	0.635	0.1	14.7*	9.3	6.7	7.6	9.2
Cc1ccc2ccc(C(Nc3ccccc3)c3ccccc3)c(O)c2n1 (configuration not stated)	/	/	/	12.5*	/	3.2	5.0	11.5
C=CCC(Cc1ccc(F)cc1)C(=O)OCC1CCCN1C(=O)C(CC=C)CC(=O)NC(CO)Cc1ccccc1 (configuration not stated)	/	0.684	/	/	/	/	/	/
